SMILES strings stand for the structures. This is part of a sample that, as a whole, favours compounds with a hit. Of some 83,000 tested, about 20% had one in any assay.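 Interpretation: 100, growth as untreated; towards 0, rising growth inhibition; 0, no net growth; 0 to -100, cell death. Compounds scoring below 10 were considered active.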 Active and inactive are the calls of the source.

The subject of this test is UO-31 renal. Put plainly: NCI-60 one-dose screen, 48 h (100 = growth as untreated, 0 = no growth, -100 = all killed). Particulars: 10 µM. Here is the method:
Growth inhibition of the UO-31 human tumor cell line is measured as a screen for anti-cancer activity. Cells are grown in 96 well plates and exposed to the test compound for 48 hours. Compounds are tested at a single concentration, which is 10^-5 M for most compounds. The reported endpoint is percent growth (GI% or GIPRCNT), where numbers from 0 - 100% represent growth inhibition, and numbers from -100% - 0 represent cell death. For example, a value of 40 represents 60% growth inhibition. A value of 0 means no net growth occurred over the course of the experiment. A value of -40 indicates 40% of cells at the beginning of the experiment died by the end of the experiment. A value of -100 means all cells are dead at the end of the experiment.
NCI-60 Human Tumor Cell Lines Screen was performed using the standard one-dose NCI protocol, which is described in more detail at https://dtp.cancer.gov/discovery_development/nci-60/default.htm.
Compounds with GIPRCNT values below 10 were considered active. Activity score was based on GIPRCNT using the following formula: […]
Score is 0 for GIPRCNT values of 100 or above, 50 for GIPRCNT values of 0, and 100 for GIPRCNT values of -100.
Take `OCC1OC2C(NC(=S)N2c2ccccc2)C(O)C1O` (stereo not given): the growth is 101% (inactive).
For the compound `Cn1cnc([N+](=O)[O-])c1/C=C1\Oc2ccc(Br)cc2C1=O`, the growth is 67.6% (inactive).
As to `COc1ccc(-c2nn(-c3cccc(Cl)c3)cc2-c2nc(N)[nH]c(=O)c2C#N)cc1`, the growth is 29.7% (inactive).
As for `CN(C)CCC1(c2ccccc2)CCN(C)C1=O` (stereo not given), the growth was 87.4% (inactive).
Turning to `C[N+]1(CCCCC[N+]2(C)CCCC2)CCCC1`, the growth is 78.5% (inactive).
Turning to `C=C/C(C)=C/C[C@]1(C)[C@H](C)[C@@H](OC(=O)CCC)[C@H](O)[C@@]23C(=C[C@H](OC)C[C@@H]12)[C@@H](OC(=O)CCC)O[C@H]3OC(C)=O`, the growth is -90.7% (active).
As for `CCOC(=O)c1sc2ncnc(Nc3ccc4c(cnn4C(=O)Nc4ccc(C)c(Cl)c4)c3)c2c1C`, the growth is 94.7% (inactive).
For the compound `CCc1cc(Cl)c(OC)c(C(=O)NCC2CCCN2CC)c1O` (stereo not given), the growth is 61.4% (inactive).
The figure for `Oc1ccc(-c2[nH]c3ccccc3c2-c2nc3ccccc3o2)cc1` is 40.9% (inactive); for `O=C(CNc1nnc(-c2cccnc2SCc2ccccc2)s1)Nc1nc(Cl)cc(Cl)n1` it is 77.4% (inactive).
The figure for `COc1cc(-c2ccc[nH]2)[nH]c1/C=C1\N=C(C)C(C(=O)NC(C)C)=C1C` is -35% (active); for `COc1cc(C(=O)/C=C/c2c[nH]c3ccccc23)cc(OC)c1OC` it is 20.9% (inactive); for `C=C(C)[C@@H]1CC[C@]2(COCCC#N)CC[C@]3(C)[C@H](CC[C@@H]4[C@@]5(C)Cc6c([nH]c7ccccc67)C(C)(C)[C@@H]5CC[C@]43C)[C@@H]12` it is 94.2% (inactive).
On to `COc1cc(-c2nn(-c3ccc(NC(=O)NCCCNC(=O)c4ccccc4)cc3)cc2-c2ccncc2)ccc1Cl`, for which the growth was 29.6% (inactive).
As to `c1cncc(-c2csc(-c3c[nH]c4ccccc34)n2)c1`, the growth was 66.5% (inactive).
The figure for `CC(=O)N[C@H](C(=O)N[C@@H](CCCNC(=N)N)C(=O)N[C@@H](CCCCN)C(=O)N[C@@H](CCCNC(=N)N)C(=O)N[C@]1(C)CCCCCC/C=C\CCC[C@@](C)(C(=O)N[C@@H](CCCNC(=N)N)C(=O)N[C@@H](CCC(=O)O)C(=O)N[C@@H](CC(C)C)C(=O)N[C@H](C(=O)N[C@@H](CCC(=O)O)C(N)=O)C(C)C)NC(=O)[C@H](CCC(N)=O)NC(=O)[C@H](CC(C)C)NC(=O)[C@H](CC(C)C)NC(=O)[C@H](CCCNC(=N)N)NC(=O)[C@H](CCCNC(=N)N)NC(=O)[C@H](CC(C)C)NC1=O)C(C)C` is 50.1% (inactive); for `COc1cc2ncnc(NC3CCC(O)CC3)c2cc1OC` (stereo not given) it is 76.2% (inactive); for `O=C(CCCNC(=O)c1nc(-c2ccccc2)n(-c2ccccc2)n1)NO` it is 94.5% (inactive).
On to `Clc1nc2ccccc2cc1Cn1nnc(Cc2ccccc2)n1`, for which the growth was -81% (active).
`C(=N\Nc1ncnc2sc3c(c12)CCNC3)/c1cccc2ccccc12`: the growth was 74.4% (inactive).
Regarding `COc1cc2nc(SCC(=O)Nc3cc(OC)c(OC)c(OC)c3)n(Cc3ccccc3)c(=O)c2cc1OC`, the growth was 48.9% (inactive).
Take `C[C@H]1[C@H](OC(=O)CCC(=O)O)O[C@@H]2O[C@]3(C)CC[C@H]4[C@H](C)CC[C@@H]1[C@@]24OO3`: the growth is 9.64% (active).
Turning to `CCOC(=O)N/N=C/c1ccc(OC)c(OC)c1`, the growth is 106% (inactive).
`CNC(=O)c1cc(Oc2ccc3c(c2)sc2nc(-c4ccc(N)cc4)cn23)ccn1`: the growth was 43.8% (inactive).
Turning to `CCn1c(SCc2ccc(C)cc2)nnc1-c1nn(-c2ccc(Cl)cc2Cl)c(-c2ccc(Cl)cc2)c1C`, the growth was 9.59% (active).
As to `CC(C)(C)OC(=O)CN1CCc2c(sc3ncnc(N/N=C/c4cccc5ccccc45)c23)C1`, the growth is 3.34% (active).
With `OCC1OC(n2cnc3c(NCc4ccco4)ncnc32)C(O)C1O` (stereo not given), the growth is 20.4% (inactive).
`CCN(CC)CCN1c2nc3ccccc3cc2Sc2cc3ccccc3nc21`: the growth is -64.1% (active).
As to `COc1cc(CNC(=O)C2CSC3(C)c4ccccc4C(=O)N23)cc(OC)c1OC` (stereo not given), the growth is 90.3% (inactive).
On to `CN(C)c1ncnc2c1nnn2C1OC(CO)C(O)C1O` (stereo not given), for which the growth is 8.73% (active).
With `O=C(NCCCNS(=O)(=O)c1ccc(Cl)cc1)Nc1ccc(-n2cc(-c3ccncc3)c(-c3ccc(Cl)c(O)c3)n2)cc1`, the growth is 40.9% (inactive).
`O=C(CCC(C(=O)c1ccccc1)c1ccccc1)c1ccccc1` (stereo not given): the growth is 72.1% (inactive).
As to `NC(N)=N/N=C(\N=Nc1ccccc1)c1ccc(Cl)cc1`, the growth is 4.05% (active).
As to `CC(CN(C)C)Oc1ccc(OC(C)CN(C)C)c2c1C(=O)c1ccccc1C2=O` (stereo not given), the growth was 63.5% (inactive).
In the case of `COc1cc(Cc2cc(-c3ccccc3)n[nH]c2=O)cc(OC)c1OC`, the growth is 58.3% (inactive).
With `O=S(=O)(Oc1ccc(-c2ccc3sccc3c2)cc1)c1ccccc1`, the growth is 97.7% (inactive).
In the case of `C/C=C/C1=CN2C(=O)c3cc(OC4OC(C)C(NC)C(C)(O)C4O)c(C)c(O)c3N=C[C@@H]2C1` (stereo not given in full), the growth is -44.5% (active).
In the case of `c1ccc2c(c1)Cc1ccccc1N2CCN1CCCCC1`, the growth is 83.8% (inactive).
On to `COc1ccc(-c2n[nH]nc2-c2cc(OC)c3c(c2OC)OCO3)cc1`, for which the growth is 51.1% (inactive).
As to `COc1ccccc1/C=N\N/C(N)=N\N=C\c1ccccc1OC`, the growth is 14.1% (inactive).

For the origin of these results see PubChem BioAssay (NCI).
